What all share (format): functional
Experiment [1] addresses Solute carrier family 2, facilitated glucose transporter member 1 (Homo sapiens) (UniProt P11166). Description: ST_JUDE_LEISH: Cytotoxicity at 2uM final concentration against transgenic Leishmania Mexicana promastigotes LmGLUT1 that are glucose transport deficient and complemented with the human glucose transporter GLUT1. Activity is measured by DNA content using SYBR green in vitro.

Experiment [2] concerns the target Hexose transporter 1 (Plasmodium falciparum) (UniProt O97467). The experiment can be described thus: ST_JUDE_LEISH: Cytotoxicity at 2uM final concentration against transgenic Leishmania Mexicana promastigotes LmPfHT that are glucose transport deficient and complemented with the Plasmodium falciparum hexose transporter. Activity is measured by DNA content using SYBR green in vitro.

In experiment [3] the target is Glucose transporter (Leishmania mexicana) (UniProt O61059). Description: ST_JUDE_LEISH: Cytotoxicity at 2uM final concentration against transgenic Leishmania Mexicana promastigotes LmGT2 that are glucose transport deficient and complemented with the L. Mexicana glucose transporter 2. Activity is measured by DNA content using SYBR green in vitro.

Sequence of Solute carrier family 2, facilitated glucose transporter member 1 (Homo sapiens) (P11166 whole entry): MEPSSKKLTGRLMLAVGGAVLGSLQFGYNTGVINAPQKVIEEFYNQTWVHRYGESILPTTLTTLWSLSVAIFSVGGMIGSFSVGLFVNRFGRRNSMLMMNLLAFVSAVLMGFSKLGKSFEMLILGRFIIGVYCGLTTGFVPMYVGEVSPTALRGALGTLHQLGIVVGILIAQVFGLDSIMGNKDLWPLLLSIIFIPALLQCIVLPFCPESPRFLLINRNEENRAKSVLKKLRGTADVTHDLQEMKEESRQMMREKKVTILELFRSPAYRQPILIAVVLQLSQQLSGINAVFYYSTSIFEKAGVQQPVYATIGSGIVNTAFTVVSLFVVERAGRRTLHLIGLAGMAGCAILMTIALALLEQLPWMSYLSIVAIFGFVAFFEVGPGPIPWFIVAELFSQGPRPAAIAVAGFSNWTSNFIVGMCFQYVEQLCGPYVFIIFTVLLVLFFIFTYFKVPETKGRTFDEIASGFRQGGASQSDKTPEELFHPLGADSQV

Usually inhibition stands for the relative decrease from the control value, in per cent. In the case of `Cn1nc(C(F)(F)F)c(-c2ccc(F)cc2)c1NC(=O)Nc1ccc(F)cc1`, the inhibition in experiment [1] is 3.38%; in experiment [2], 4.67%; in experiment [3] it was 4.05%.
For `COc1ccc(-c2ccc(NC(=O)c3cccc(C#N)c3)cc2)cc1CN1CCC(O)CC1`, in that order: -0.68%, -0.84% and 2.05%.
The matching figures for `Oc1cccc(Nc2ccnc3cc(-c4nccs4)ccc23)c1`: -0.6%, 12.9% and 16.1%.
Regarding `Cc1cnc(-c2ccc(NC(=O)N3CCc4cc5nccc(N6CCN7CCC[C@H]7C6)c5cc43)c3ccccc23)o1`, the inhibition amounted to 3.29% in experiment [1], 3.79% in experiment [2] and 4.04% in experiment [3].
The matching figures for `O=C(Nc1cccc(-c2cccc(-c3nc4cc(F)ccc4[nH]3)c2)c1)c1ccncc1`: 0.54%, 0.29% and 0.2%.
The matching figures for `COc1ccc2ncc(F)c(CCN3C[C@H](CNCc4cc(C#N)c5c(c4)OCCO5)[C@H](O)C3)c2n1`: 7.97%, 8.03% and 1.91%.
As to `O=C(/C=C/c1cccc2ccccc12)NCCCCCN1CCC(c2c[nH]c3ccccc23)CC1`, the values for the inhibition in experiment [1], in experiment [2] and in experiment [3] were 0.55%, 1.35% and 2.9%, respectively.
For `CC(C)COc1ccc(Cl)cc1Cc1ccc(-c2nc3cc(F)c(F)cc3[nH]2)o1`, in that order: 3.02%, 1.87% and 1.02%.
In the case of `FC(F)(F)c1ccc2[nH]c(-c3ccc(-c4cccc(CNCc5cnn(-c6ccccc6)n5)c4)cc3)nc2c1`, the inhibition was 2.04% in experiment [1], 1.86% in experiment [2] and -0.02% in experiment [3].
As for `Cc1ccc(C(=O)NCC2CCN(c3ccc(C(F)(F)F)cc3NC(=O)c3ccco3)CC2)cn1`, the values for the inhibition in experiment [1], in experiment [2] and in experiment [3] were 2.76%, -2.99% and 3.12%, respectively.
For `Cc1ccoc1C(=O)Nc1cccc(-c2cccc(-c3nc4ccccc4[nH]3)c2)c1`, in that order: 12.3%, 6.56% and 5.58%.
Consider `Cc1cc(-c2ccc3c(c2)CCN(CCC2CCC(NC(=O)/C=C/c4ccccc4F)CC2)CC3)on1` (stereo not given), for which the inhibition in experiment [1] came out at 11%; in experiment [2], 6.81%; in experiment [3] it was 12.2%.
For `COc1ccccc1C1CCN(C2CCC(NC(=O)/C=C/c3cccc(Cl)c3F)CC2)CC1` (stereo not given), in that order: 10.5%, 1.32% and 3.14%.
For `CN(C)CCC1CCN(CCS(=O)(=O)c2cccc(Nc3ncc(-c4cccc(F)c4)cn3)c2)CC1`, in that order: -2.08%, 0.49% and 9.03%.
As to `Cc1cc(-c2ccc3c(c2)CCN(CCCOc2ccc4c(c2)CCN4C(=O)/C=C/c2ccccc2Cl)CC3)no1`, the figures for the inhibition in experiment [1], in experiment [2] and in experiment [3] were 5.8%, 12% and 4.78%, respectively.
The matching figures for `COc1ccccc1-c1ccc(C(=O)NCC2CCCN(Cc3cccc(C(F)(F)F)c3)C2)s1` (stereo not given): 6.82%, 8.99% and 7.33%.
The matching figures for `CON=Cc1ccn(-c2ccc(O)c3c2C[C@H]2C[C@H]4[C@H](N(C)C)C(O)=C(C(N)=O)C(=O)[C@@]4(O)C(O)=C2C3=O)c1`: 5.15%, 4.25% and 4.92%.
For `Cc1ccc(Cc2c[nH]c(NCCSCc3ccc(CN(C)C)s3)nc2=O)cn1`, in that order: 1.24%, 1.14% and 2.78%.
As to `Oc1ccc(CCCNc2nc(NCc3cccc4ccccc34)nc(N3CCNCC3)n2)cc1`, the inhibition is -1.06% in experiment [1], 0.53% in experiment [2] and 0.63% in experiment [3].
As to `CC(=NNC(S)=NCCc1ccccn1)c1ccccn1`, the results for the inhibition in experiment [1], in experiment [2] and in experiment [3] were 7.78%, 4.39% and 6.19%, respectively.
The matching figures for `Cc1cc(=O)c(-c2ccc(OCc3ccc(OC(F)(F)F)cc3)cc2)c(C)[nH]1`: 7.02%, 4.41% and 2.08%.
The matching figures for `CCCCCC(C)C(C)c1cc(O)c2c(c1)OC(C)(C)C=C2c1cc[n+]([O-])cc1` (stereo not given): 11%, 10.4% and 9.99%.
For `Cc1cccc2nc(-c3ccc(-c4cccc(NC(=O)c5cncn5C)c4)s3)[nH]c12`, in that order: 0.66%, 2.43% and -2.47%.
On to `CC(C)c1ccc(CN2CCC(CNC(=O)c3cc(-c4ccccc4F)cs3)C2)cc1` (stereo not given), for which the inhibition worked out at 4.5% in experiment [1], 4.88% in experiment [2] and 8.4% in experiment [3].
Consider `CC(C)(C)c1ccc(O)c(CNC2CCCCC2)c1`, for which the inhibition was found to be 4.48% in experiment [1], 3.36% in experiment [2] and 3.1% in experiment [3].
On to `CC(C)(C)c1ccc(CN2CCC(NC(=O)c3ccc(-c4cccc(Cl)c4)s3)CC2)cc1`, for which the inhibition in experiment [1] came out at 11.2%; in experiment [2] it was 8.67%; in experiment [3], 7.09%.
Consider `CCOc1cc(C(=O)NCc2cc(Cl)cc(Cl)c2)ccc1-c1nc2cc(Cl)ccc2[nH]1`, for which the figures for the inhibition in experiment [1], in experiment [2] and in experiment [3] were 1.6%, 2.18% and 1.11%, respectively.
For `COc1ccc([N+](=O)[O-])cc1N(Cc1ccccc1-c1ccccc1)S(=O)(=O)c1ccc(C(F)(F)F)cc1`, the inhibition in experiment [1] came out at 3.87%; in experiment [2], 5.68%; in experiment [3] it was 2.13%.
On to `COc1ccc(C=C2SC(=O)N=C2Nc2ccccc2)c(OC)c1`, for which the inhibition in experiment [1] amounted to 6.71%; in experiment [2], 5.61%; in experiment [3] it was 2.58%.
For `CN(C)CCCN1CCN(C(=O)c2cc3cc(-c4ccccc4)ccc3n2S(=O)(=O)c2ccccc2)CC1`, the inhibition is 60.9% in experiment [1], 24.3% in experiment [2] and 2.85% in experiment [3].
As for `COC(=O)COc1cc(C(=O)NCCCCN2CCC(c3ccc4c(c3OC)CCCC4)CC2)ccc1-c1ccc(Cl)cc1`, the inhibition in experiment [1] was 3.39%; in experiment [2], 2.65%; in experiment [3], 1.4%.
The matching figures for `Cc1cc(C(=O)CN2C(=O)NC3(CCCc4ccccc43)C2=O)c(C)n1Cc1ccco1` (stereo not given): 1.28%, 0.08% and -1.89%.
Regarding `CC(c1cccc(S(=O)(=O)NCc2ccc(Cl)cc2Cl)c1)N1CCC(N2CCCCC2)CC1` (stereo not given), the inhibition in experiment [1] was 8.44%; in experiment [2], 4.33%; in experiment [3], 3.71%.
For `Cc1ccc(CON2C(N)=NC(N)=NC2(C)C)c(Cl)c1.Cc1ccc(CON2C(N)=NC(N)=NC2(C)C)cc1Cl`, in that order: 2.94%, 4.84% and 1%.
For `Cc1ccc(Cn2ncc(NC3CCNCC3)c(Cl)c2=O)cc1NC(=O)Nc1ccc(-c2ccccc2)cc1`, in that order: 5.14%, 9.28% and 5.29%.

The values above are taken from ChEMBL document CHEMBL3433997, “St. Jude Leishmania screening dataset” (2016).
